Data as given in the supplement of paper PMC10849652.
About 8,800 targets were measured; listed, in parts, are those with a hit and a random draw of the rest. About 0.5% of all pairs of compound and target were hits.

Legend:
Experiment in all cases: log2 fold change, soluble protein after heating vs DMSO (PISA); higher = thermal stabilisation; K562 lysate, 10 uM; active = over 0.2 and 3.5 SD of the protein, either way, in both replicates (recomputed)
ibrutinib = compound: C=CC(=O)N1CCC[C@@H](n2nc(-c3ccc(Oc4ccccc4)cc3)c3c(N)ncnc32)C1 [ibrutinib]
Procedure, shortened: (§1)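 Dounce homogenisation of K562 pellets in PBS pH 7.4 with 1 mM MgCl2 produced a crude extract, used at 1 mg/mL protein. Exposure to 10 μM compound lasted 30 min, and aliquots were then heated for 3 min across 48°C-58°C, pooled and brought to 0.5% NP-40 at 4°C. The supernatant after 21,000xg for 90 min was quantified by TMTpro 16plex LC-MS/MS with channel sums equalised. Duplicate values are given as log-two fold change in thermal stability relative to solvent controls.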

[1] = compound: CC(=O)c1cnc2ccc(-c3cc(Cl)c(O)c(Cl)c3)nc2c1N[C@H]1CC[C@H](CN(C)C)CC1
Procedure, shortened: as §1

ralimetinib = compound: CC(C)(C)Cn1c(N)nc2ccc(-c3[nH]c(C(C)(C)C)nc3-c3ccc(F)cc3)nc21 [ralimetinib]
Procedure, shortened: as §1

[2] = compound: CC(C)(O)CC(=O)NCCn1ccc2ncnc(Nc3ccc(Oc4cccc(C(F)(F)F)c4)c(Cl)c3)c21
Procedure, shortened: as §1

[3] = compound: CC(C)C1=C2N=C(C=C(N2N=C1)NCC3=CC=CC=C3)NCCCCCCN
Procedure, shortened: as §1

[4] = compound: CC1=C(C(CC(=O)N1)C2=CC=C(C=C2)C(F)(F)F)C(=O)NC3=C(C=C4C(=C3)C=NN4)F
Procedure, shortened: as §1

[5] = compound: CC1=C(C2=C(C=C1)C(=O)C3=CC=CC=C3N2CCCN)C
Procedure, shortened: as §1

[6] = compound: CC1=C(C=C(C=C1)NC(=O)C2=CC(=CC=C2)C(C)(C)C#N)NC3=CC4=C(C=C3)N=CN(C4=O)C
Procedure, shortened: as §1

[7] = compound: CC1=C(C=C(C=C1)NC(=O)C2=CC(=CC=C2)N(C)C)NC(=O)C3=CC=C(C=C3)O
Procedure, shortened: as §1

[8] = compound: CC1=CC=C(C=C1)SC2=C3C=C(SC3=CN=C2)C(=O)N
Procedure, shortened: as §1

Measured: log2 fold change

CALM2 (UniProt P0DP24)
inactive: ibrutinib 0.262 | [1] 0.004 | ralimetinib -0.014 | [2] -0.238 | [3] -0.07 | [4] -0.044 | [5] -0.101 | [6] -0.013 | [7] -0.099 | [8] 0.004

BRD3 (UniProt Q15059)
inactive: ibrutinib -0.011 | [1] 0.04 | [3] 0.095 | [4] -0.054 | [5] -0.033 | [6] 0.059 | [8] -0.074

CARD9 (UniProt Q9H257)
inactive: ibrutinib -0.034 | [1] 0.037 | ralimetinib 0.014 | [2] -0.029 | [3] 0.019 | [4] -0.022 | [5] -0.027 | [6] -0.005 | [7] -0.008 | [8] -0.038

CEP76 (UniProt Q8TAP6)
inactive: ibrutinib -0.004 | [1] 0.081 | ralimetinib 0.019 | [2] 0.003 | [3] -0.002 | [4] -0.019 | [5] -0.063 | [6] 0.051 | [7] 0 | [8] -0.005

BICRA (UniProt Q9NZM4)
inactive: ibrutinib -0.053 | [1] -0.093 | ralimetinib -0.138 | [2] -0.271 | [3] 0.102 | [5] -0.168 | [6] -0.012 | [7] -0.003 | [8] -0.156

CAMKK1 isoform 2 (UniProt Q8N5S9)
inactive: ibrutinib 0.027 | [1] 0.189 | ralimetinib 0.063 | [2] -0.153 | [3] -0.059 | [4] -0.008 | [5] -0.055 | [6] 0.014 | [7] 0.004 | [8] 0.138

CDKN1C (UniProt P49918)
inactive: ibrutinib 0.002 | [1] -0.001 | ralimetinib 0.055 | [2] -0.045 | [3] 0.077 | [4] 0.017 | [5] 0.006 | [6] -0.032 | [7] 0.023 | [8] 0.005

CCNYL1 (UniProt Q8N7R7)
UniProt Q8N7R7, sequence (Q8N7R7 whole entry, looked up): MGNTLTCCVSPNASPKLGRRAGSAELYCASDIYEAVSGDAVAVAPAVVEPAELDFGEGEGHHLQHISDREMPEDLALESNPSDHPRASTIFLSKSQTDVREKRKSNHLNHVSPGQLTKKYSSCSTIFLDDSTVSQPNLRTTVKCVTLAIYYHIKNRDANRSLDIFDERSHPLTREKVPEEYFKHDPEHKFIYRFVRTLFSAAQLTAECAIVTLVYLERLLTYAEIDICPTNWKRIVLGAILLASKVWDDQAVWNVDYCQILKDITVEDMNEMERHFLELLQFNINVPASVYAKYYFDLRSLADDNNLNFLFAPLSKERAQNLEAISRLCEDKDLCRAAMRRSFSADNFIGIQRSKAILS
inactive: ibrutinib 0.047 | [1] 0.007 | ralimetinib 0.019 | [2] -0.032 | [3] 0.012 | [4] 0.027 | [5] -0.023 | [6] 0.028 | [7] -0.027 | [8] -0.006

CFDP1 (UniProt Q9UEE9)
UniProt Q9UEE9, sequence (Q9UEE9 whole entry, looked up): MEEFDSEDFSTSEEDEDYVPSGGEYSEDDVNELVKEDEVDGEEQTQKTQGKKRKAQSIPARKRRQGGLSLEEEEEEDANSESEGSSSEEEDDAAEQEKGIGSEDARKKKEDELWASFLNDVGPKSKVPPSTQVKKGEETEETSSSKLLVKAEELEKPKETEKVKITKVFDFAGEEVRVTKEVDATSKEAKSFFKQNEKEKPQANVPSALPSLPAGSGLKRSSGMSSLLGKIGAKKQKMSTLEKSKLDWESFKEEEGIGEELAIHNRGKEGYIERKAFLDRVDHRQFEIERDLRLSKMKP
inactive: ibrutinib 0.032 | [1] 0.014 | ralimetinib 0.051 | [2] -0.015 | [3] -0.052 | [4] -0.014 | [5] -0.027 | [6] 0.021 | [7] 0.027 | [8] -0.012

CEP41 (UniProt Q9BYV8)
UniProt Q9BYV8, sequence (Q9BYV8 whole entry, looked up): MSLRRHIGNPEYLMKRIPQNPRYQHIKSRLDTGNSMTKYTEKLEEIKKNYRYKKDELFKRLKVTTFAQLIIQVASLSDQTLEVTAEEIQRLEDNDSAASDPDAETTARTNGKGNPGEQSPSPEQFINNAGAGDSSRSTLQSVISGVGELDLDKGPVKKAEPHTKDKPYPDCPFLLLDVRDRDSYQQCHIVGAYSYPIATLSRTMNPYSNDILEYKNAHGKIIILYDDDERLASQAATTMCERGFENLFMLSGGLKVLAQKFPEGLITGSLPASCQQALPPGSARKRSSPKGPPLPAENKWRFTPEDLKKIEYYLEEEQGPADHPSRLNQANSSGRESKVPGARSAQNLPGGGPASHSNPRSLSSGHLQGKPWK
inactive: ibrutinib 0.014 | [1] 0.045 | [3] 0.021 | [4] -0.025 | [5] 0.095 | [6] 0.011 | [8] -0.031

CDS2 (UniProt O95674)
UniProt O95674, sequence (O95674 whole entry, looked up): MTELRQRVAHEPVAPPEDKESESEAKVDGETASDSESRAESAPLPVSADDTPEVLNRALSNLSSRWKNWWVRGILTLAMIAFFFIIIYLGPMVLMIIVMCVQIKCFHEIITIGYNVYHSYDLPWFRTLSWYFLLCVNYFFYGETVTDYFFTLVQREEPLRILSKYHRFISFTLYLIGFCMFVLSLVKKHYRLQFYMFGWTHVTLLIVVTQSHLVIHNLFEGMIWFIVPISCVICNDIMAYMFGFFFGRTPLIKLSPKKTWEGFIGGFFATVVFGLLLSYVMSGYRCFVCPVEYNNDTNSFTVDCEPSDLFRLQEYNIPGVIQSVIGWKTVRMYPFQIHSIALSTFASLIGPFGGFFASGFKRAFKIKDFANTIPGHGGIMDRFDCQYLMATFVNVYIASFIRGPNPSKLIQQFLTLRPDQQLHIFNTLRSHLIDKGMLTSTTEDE
inactive: ibrutinib 0.008 | [1] -0.013 | ralimetinib -0.061 | [2] -0.07 | [3] -0.03 | [4] -0.025 | [5] 0.004 | [6] 0.05 | [7] 0.04 | [8] -0.015

C8orf37 (UniProt Q96NL8)
UniProt Q96NL8, sequence (Q96NL8 whole entry, looked up): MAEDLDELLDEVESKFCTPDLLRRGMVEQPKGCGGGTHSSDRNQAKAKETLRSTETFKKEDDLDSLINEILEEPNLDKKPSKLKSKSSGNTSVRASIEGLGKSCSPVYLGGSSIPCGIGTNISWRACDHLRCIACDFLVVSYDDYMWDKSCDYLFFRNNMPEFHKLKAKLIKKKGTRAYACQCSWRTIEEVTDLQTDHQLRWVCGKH
inactive: ibrutinib 0.214 | [1] -0.037 | ralimetinib -0.004 | [2] 0.031 | [3] -0.038 | [5] -0.006 | [6] 0.089 | [7] 0.031 | [8] -0.089

CHCHD7 isoform 4 (UniProt Q9BUK0)
UniProt Q9BUK0, sequence (Q9BUK0 whole entry, looked up): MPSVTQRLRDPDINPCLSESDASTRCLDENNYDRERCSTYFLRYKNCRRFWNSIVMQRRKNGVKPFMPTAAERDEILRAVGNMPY
inactive: ibrutinib -0.109 | [1] 0.008 | ralimetinib -0.038 | [2] -0.014 | [4] 0.116 | [5] 0.002 | [6] -0.025 | [7] 0.024 | [8] -0.061

CARHSP1 (UniProt Q9Y2V2)
UniProt Q9Y2V2, sequence (Q9Y2V2 whole entry, looked up): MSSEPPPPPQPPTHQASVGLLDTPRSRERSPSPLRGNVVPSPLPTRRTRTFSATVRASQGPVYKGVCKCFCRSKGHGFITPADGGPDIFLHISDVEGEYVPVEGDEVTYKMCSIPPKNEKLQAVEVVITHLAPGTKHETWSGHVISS
inactive: ibrutinib 0.053 | [1] 0.021 | ralimetinib -0.024 | [2] -0.032 | [3] 0.017 | [4] -0.029 | [5] 0.006 | [6] 0.014 | [7] 0.009 | [8] -0.008

CDKN1B (UniProt P46527)
inactive: ibrutinib 0.141 | [1] 0.013 | ralimetinib 0.037 | [2] 0.069 | [3] -0.037 | [5] -0.053 | [6] -0.325 | [7] -0.019 | [8] 0.017

ATF7IP2 (UniProt Q5U623)
inactive: ibrutinib 0.054 | [1] -0.03 | ralimetinib 0.045 | [2] -0.201 | [3] 0.058 | [4] -0.056 | [6] 0.097 | [7] -0.04 | [8] -0.088

CDC16 (UniProt Q13042)
UniProt Q13042, sequence (Q13042 whole entry, looked up): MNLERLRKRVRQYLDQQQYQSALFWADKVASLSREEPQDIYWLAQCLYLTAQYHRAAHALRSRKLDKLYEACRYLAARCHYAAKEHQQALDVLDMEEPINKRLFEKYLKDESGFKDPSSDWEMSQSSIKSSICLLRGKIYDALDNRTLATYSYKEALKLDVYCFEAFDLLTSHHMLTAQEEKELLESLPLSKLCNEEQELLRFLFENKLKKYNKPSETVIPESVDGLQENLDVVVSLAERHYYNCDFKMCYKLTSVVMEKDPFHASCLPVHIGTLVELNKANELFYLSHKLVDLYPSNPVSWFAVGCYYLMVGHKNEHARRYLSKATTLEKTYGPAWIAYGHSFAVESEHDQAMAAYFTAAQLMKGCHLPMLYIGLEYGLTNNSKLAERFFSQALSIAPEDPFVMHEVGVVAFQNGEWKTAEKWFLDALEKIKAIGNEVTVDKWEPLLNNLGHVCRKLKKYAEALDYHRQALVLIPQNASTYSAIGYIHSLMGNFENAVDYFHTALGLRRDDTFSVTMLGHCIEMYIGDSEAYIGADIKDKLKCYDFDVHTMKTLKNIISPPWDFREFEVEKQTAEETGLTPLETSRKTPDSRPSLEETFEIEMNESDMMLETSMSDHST
inactive: ibrutinib 0.02 | [1] 0.019 | ralimetinib 0.025 | [2] -0.022 | [3] 0.012 | [4] -0.006 | [5] 0.04 | [6] -0.029 | [7] -0.005 | [8] 0.025

C6orf120 (UniProt Q7Z4R8)
UniProt Q7Z4R8, sequence (Q7Z4R8 whole entry, looked up): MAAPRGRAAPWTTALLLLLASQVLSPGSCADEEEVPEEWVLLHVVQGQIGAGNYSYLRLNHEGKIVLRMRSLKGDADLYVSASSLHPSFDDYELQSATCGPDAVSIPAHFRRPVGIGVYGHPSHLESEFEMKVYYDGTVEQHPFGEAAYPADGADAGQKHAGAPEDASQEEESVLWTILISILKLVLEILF
inactive: ibrutinib 0.013 | [1] -0.017 | [3] -0.003 | [5] 0.015 | [8] 0.126

C2CD5 isoform 3 (UniProt Q86YS7)
inactive: ibrutinib -0.005 | [1] -0.026 | ralimetinib 0.016 | [2] -0.123 | [3] 0.019 | [4] -0.018 | [5] 0.023 | [6] 0.071 | [7] -0.004 | [8] -0.068

CCDC186 (UniProt Q7Z3E2)
UniProt Q7Z3E2, sequence (Q7Z3E2 whole entry, looked up): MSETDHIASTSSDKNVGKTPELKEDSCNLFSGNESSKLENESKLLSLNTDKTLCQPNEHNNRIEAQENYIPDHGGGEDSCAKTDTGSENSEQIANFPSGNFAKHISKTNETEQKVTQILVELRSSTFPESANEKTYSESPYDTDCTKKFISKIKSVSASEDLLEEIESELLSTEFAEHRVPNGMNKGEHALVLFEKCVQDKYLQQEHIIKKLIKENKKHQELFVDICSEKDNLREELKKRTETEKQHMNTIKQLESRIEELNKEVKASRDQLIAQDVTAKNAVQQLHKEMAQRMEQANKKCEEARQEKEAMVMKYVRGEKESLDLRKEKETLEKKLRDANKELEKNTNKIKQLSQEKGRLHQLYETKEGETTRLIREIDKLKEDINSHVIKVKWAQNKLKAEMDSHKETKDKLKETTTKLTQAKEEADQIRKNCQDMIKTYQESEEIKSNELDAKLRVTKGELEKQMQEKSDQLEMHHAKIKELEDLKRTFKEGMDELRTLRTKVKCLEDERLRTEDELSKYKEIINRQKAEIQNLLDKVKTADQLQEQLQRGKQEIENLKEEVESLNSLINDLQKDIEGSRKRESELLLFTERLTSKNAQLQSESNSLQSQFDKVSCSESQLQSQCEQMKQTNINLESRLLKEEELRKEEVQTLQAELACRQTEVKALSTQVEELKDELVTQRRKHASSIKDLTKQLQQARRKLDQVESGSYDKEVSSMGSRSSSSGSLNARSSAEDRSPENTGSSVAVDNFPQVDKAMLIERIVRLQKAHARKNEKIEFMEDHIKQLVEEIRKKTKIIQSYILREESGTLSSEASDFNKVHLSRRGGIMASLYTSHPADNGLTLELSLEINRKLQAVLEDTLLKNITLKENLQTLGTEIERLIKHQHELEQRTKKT
inactive: ibrutinib 0.024 | [1] -0.025 | ralimetinib -0.001 | [2] -0.056 | [3] -0.086 | [4] 0.006 | [5] 0.021 | [6] -0.016 | [7] 0 | [8] -0.023

C18orf25 isoform 2 (UniProt Q96B23)
UniProt Q96B23, sequence (Q96B23 whole entry, looked up): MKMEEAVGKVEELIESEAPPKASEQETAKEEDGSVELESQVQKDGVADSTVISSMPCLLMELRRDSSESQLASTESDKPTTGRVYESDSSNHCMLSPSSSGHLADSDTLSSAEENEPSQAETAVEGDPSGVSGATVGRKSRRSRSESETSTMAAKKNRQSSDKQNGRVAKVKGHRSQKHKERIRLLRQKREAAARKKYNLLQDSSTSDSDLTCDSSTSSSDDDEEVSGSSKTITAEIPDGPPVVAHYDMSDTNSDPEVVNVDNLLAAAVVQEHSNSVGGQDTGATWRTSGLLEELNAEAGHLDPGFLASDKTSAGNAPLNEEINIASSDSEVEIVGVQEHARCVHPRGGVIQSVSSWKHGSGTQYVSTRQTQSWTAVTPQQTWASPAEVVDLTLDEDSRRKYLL
inactive: ibrutinib 0.126 | [1] 0.1 | ralimetinib -0.065 | [2] -0.027 | [3] -0.013 | [4] -0.088 | [5] 0.015 | [7] -0.017 | [8] -0.076

BUD13 (UniProt Q9BRD0)
inactive: ibrutinib 0.07 | ralimetinib 0.033 | [2] 0.034 | [3] -0.051 | [4] -0.051 | [5] -0.219 | [6] 0.013 | [7] -0.013

CCDC85B (UniProt Q15834)
inactive: ibrutinib 0.215 | [1] -0.248 | ralimetinib -0.001 | [2] 0.05 | [3] 0.056 | [5] 0.004 | [6] -0.016 | [7] -0.163 | [8] 0.014

CAPNS1 (UniProt U3KPR7)
inactive: ibrutinib 0.034 | [1] -0.007 | [4] 0.155 | [8] 0.099

C9orf72 (UniProt Q96LT7)
inactive: ibrutinib -0.079 | [1] -0.004 | ralimetinib -0.011 | [2] -0.021 | [3] 0.025 | [4] -0.066 | [5] 0.014 | [6] -0.003 | [7] -0.023 | [8] 0.038

AUH (UniProt Q13825)
UniProt Q13825, sequence (Q13825 whole entry, looked up): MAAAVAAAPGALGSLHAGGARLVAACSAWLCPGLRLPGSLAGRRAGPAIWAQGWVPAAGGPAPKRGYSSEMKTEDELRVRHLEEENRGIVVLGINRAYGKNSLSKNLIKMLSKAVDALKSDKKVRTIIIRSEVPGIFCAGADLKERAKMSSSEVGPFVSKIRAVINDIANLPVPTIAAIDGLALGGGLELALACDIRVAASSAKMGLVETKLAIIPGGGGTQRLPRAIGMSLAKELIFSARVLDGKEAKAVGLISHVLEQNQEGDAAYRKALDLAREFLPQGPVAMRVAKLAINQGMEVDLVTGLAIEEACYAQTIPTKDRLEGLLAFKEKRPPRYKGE
inactive: ibrutinib 0.024 | [1] 0.103 | ralimetinib -0.161 | [2] -0.003 | [3] 0.011 | [5] -0.304 | [6] 0.015 | [7] -0.132 | [8] -0.058

CCNC (UniProt P24863)
inactive: ibrutinib -0.04 | [1] 0.087 | ralimetinib 0.026 | [2] 0.011 | [3] 0.02 | [4] -0.05 | [5] 0.034 | [6] 0.061 | [7] 0.016 | [8] 0.184

C16orf70 (UniProt Q9BSU1)
inactive: ibrutinib -0.048 | [1] -0.011 | ralimetinib 0.034 | [2] 0.031 | [3] -0.068 | [5] -0.043 | [6] 0 | [7] 0.058 | [8] -0.024

ATE1 (UniProt O95260)
UniProt O95260, sequence (O95260 whole entry, looked up): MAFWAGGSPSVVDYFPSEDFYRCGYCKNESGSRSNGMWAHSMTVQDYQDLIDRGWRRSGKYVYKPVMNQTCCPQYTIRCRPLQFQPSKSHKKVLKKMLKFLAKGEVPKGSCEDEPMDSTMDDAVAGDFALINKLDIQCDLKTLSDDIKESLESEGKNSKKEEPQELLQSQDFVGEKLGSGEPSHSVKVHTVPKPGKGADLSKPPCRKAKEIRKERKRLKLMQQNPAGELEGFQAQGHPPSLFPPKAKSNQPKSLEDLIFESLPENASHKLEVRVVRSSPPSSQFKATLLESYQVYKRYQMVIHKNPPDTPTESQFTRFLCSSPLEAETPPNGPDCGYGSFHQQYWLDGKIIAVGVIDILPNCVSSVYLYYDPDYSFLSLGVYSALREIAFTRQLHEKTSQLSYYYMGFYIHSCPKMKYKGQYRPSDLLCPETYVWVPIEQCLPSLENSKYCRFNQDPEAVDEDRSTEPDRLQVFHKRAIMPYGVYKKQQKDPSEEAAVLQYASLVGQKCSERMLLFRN
inactive: ibrutinib 0.081 | [1] -0.025 | [6] -0.101 | [8] -0.022

ATRIP (UniProt Q8WXE1)
inactive: ibrutinib 0.019 | [1] 0.129 | ralimetinib -0.007 | [2] -0.014 | [3] -0.048 | [4] 0.063 | [5] 0.005 | [6] -0.008 | [7] -0.008 | [8] -0.019

CDAN1 (UniProt Q8IWY9)
inactive: ibrutinib 0.035 | [1] -0.004 | ralimetinib 0 | [2] -0.029 | [3] -0.02 | [4] -0.001 | [5] -0.023 | [6] 0.035 | [7] 0.056 | [8] -0.008

C19orf54 (UniProt Q5BKX5)
inactive: ibrutinib 0.041 | [1] 0.003 | ralimetinib -0.018 | [2] -0.055 | [3] 0.028 | [4] 0.012 | [5] 0.06 | [6] -0.041 | [7] 0.013 | [8] 0.063
